This excerpt belongs to a sample that is enriched for hits.
Pf Dd2 inh: Plasmodium falciparum Dd2 growth inhibition; P. falciparum Dd2 growth, SYBR Green, 72 h; Potency, µM (top dose mostly 28.9 µM), most hits filed as inhibitors; 120,000 compounds, 4.3% hits; AID 1347417; active = well fitted inhibition curve with a large enough effect; note: nearly all actives have a fitted effect of over 65% in size
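Readout: SYBR Green fluorescence, 485 nm excitation, 535 nm emission, after ~16 h lysis at 37C. Before that, Dd2-infected red cells (2.5% hematocrit) grew 72 h with compound, 29 uM top final concentration.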
Numbers stand for hits; n = inactive; [ ] = dose if it differs, or a comment.

SMILES	Pf Dd2 inh
Cc1cccc(OCC(=O)NCc2ccc3c(c2)CCN3C(=O)c2ccccc2)c1	10µM
O=C(c1cccc(C(F)(F)F)c1)N1CCN(C2CCN(Cc3cccnc3)C2=O)CC1 (centres undefined)	n
Cc1ccc(N2C(=O)c3n[nH]c(C)c3C2c2ccc(C(C)C)cc2)cc1 (centres undefined)	n
Fc1ccc(CN2Cc3[nH]cnc3C[C@H]2c2nc(-c3ccc(Cl)cc3)no2)cc1	n
CCN(CC)Cc1nc(C2(O)CCN(CC3CC3)CC2)cs1	n
COc1ccc2nc(C[C@@H]3C[C@@H](C(C)C)[C@H](CNCc4ccccc4)C=C3C)[nH]c2c1	n
O=C(Cc1ccsc1)NC1CCc2nnc(C3CC3)n2CC1 (centres undefined)	n
Cn1nc2n(c1=O)CCC(N)CC2 (centres undefined)	n
CN1C[C@H](O)C[C@H]1c1nnc2n1CCN(C(=O)c1ccoc1)CC2	n
CC1CCN(S(=O)(=O)c2ccc3nc(Nc4cccc(C(F)(F)F)c4)ccc3c2)CC1	4.5µM
CCN(CC)Cc1cnc2c(C(=O)N3CCCCC3CCO)cnn2c1 (centres undefined)	n
COc1cc(OC)c(NC(=O)c2ccc3nc(C(C)C)oc3c2)cc1Cl	n
O=C(c1ccc2ncccc2c1)N1CCC2(CC1)Nc1ccccc1NC2=O	n
COc1nccnc1NC1CCN(S(=O)(=O)c2cnc[nH]2)CC1	n[5.79 µM]
COc1ccc(-c2ccc3c(n2)CN(C)C(=O)CO3)cc1	n
COC(=O)[C@@H]1C[C@@H](NS(=O)(=O)c2ccc(C(F)(F)F)cc2)CN1C	n
Cc1ccc(C(=O)c2cn(Cc3ccccc3F)c3cc4c(cc3c2=O)OCCO4)cc1	n
Cn1cnc(S(=O)(=O)N2CCCC(Cn3c(C4CC4)nc4cccnc43)C2)c1 (centres undefined)	n
O=C(O)CCCNC(=O)Cn1nc2c(cc1=O)CCCCC2	n
COc1cccc(N2C(=O)NC(=NC3CCCC3)C23CCN(C(=O)c2ccccc2F)C3)c1 (centres undefined)	n
Cc1occc1C(=O)N1CCC(CCC(=O)N2CCN(c3ccccc3)CC2)CC1	n
COC(=O)c1ccc2nc(C[C@@H]3C[C@@H](C(C)C)[C@H](CNC4CCOCC4)C=C3C)[nH]c2c1	n
Cc1nonc1CC(=O)N1CCCC(c2n[nH]c(=O)n2-c2ccccc2)C1 (centres undefined)	n
COC[C@H]1C[C@@H](NC(=O)CC(C)(C)C)[C@H](O)[C@@H]1O	n
COc1ccc(CCNc2ncnc3c2c(-c2ccccc2)cn3-c2cccc(Cl)c2)cc1OC	8.9µM
SMILES	Pf Dd2 inh
CC(=O)NCCCC(=O)N1Cc2ccccc2OC2(CCN(C(=O)N(C)C)CC2)C1	n
COC(=O)c1ccc2nc(C[C@@H]3C[C@@H](C(C)C)[C@H](CNC(=O)C4CCCCC4)C=C3C)[nH]c2c1	11µM
Cn1ccnc1CN1CCCC12CCN(c1ccc(C(F)(F)F)cn1)CC2	n
CCc1ccc(S(=O)(=O)c2nnn3c2nc(N2CCC(C)CC2)c2cc(Cl)ccc23)cc1	n
COc1cc2c(c(OC)c1)C(c1cc(OC)c(OC)c(OC)c1)CC(=O)N2 (centres undefined)	n
COc1cccc(CN2CCNC(=O)C2CC(=O)N2CCC(O)CC2)c1OC (centres undefined)	n
CCNC(=O)c1ccc(-c2cc(NC3CCCC3)nc3[nH]ccc23)nc1	10µM
CCn1cc(S(=O)(=O)N2CC(F)(F)C[C@H]2c2nc(C)no2)cn1	n
O=C(Nc1ccccc1)Nc1ccc([C@H]2OCC(=O)N(Cc3ccc(F)cc3)[C@@H]2CO)cc1	n
O=C(Nc1cccc(Cl)c1Cl)c1ccc2c(c1)N(Cc1cccc(Cl)c1)C(=O)c1ccccc1S2(=O)=O	5.62µM
COc1ccc(-c2cc3ccc(O)c(CN4CCCC4)c3oc2=O)cc1OC	4µM
Cc1nc(-n2nc(C)c(Cc3ccc4c(c3)OCO4)c2C)sc1C(=O)Nc1ccc(Cl)cc1	n
Cc1nnc2n1CCC(N(C)C(=O)CCc1c[nH]c3ccccc13)CC2 (centres undefined)	n
CCOC(=O)c1ccc(N2C(=O)c3n[nH]c(-c4cccs4)c3C2c2ccc(Cl)cc2Cl)cc1 (centres undefined)	n
CCOc1ccc(Nc2nc(C)c(NC(=O)c3ccc(C)cc3)c(Nc3ccc(OCC)cc3)n2)cc1	n
CC(C)c1nc2c(NC(=O)c3cccc(Br)c3)cccn2n1	3.2µM
CC(=O)Nc1cccc(-c2nc(-c3c(C)noc3C)cc3cc(C)oc23)c1	n
COc1cc(OC)cc(OCC2CN(Cc3cccc(C(F)(F)F)c3)C(=O)c3c(ccnc3-c3ccc(OCC(=O)O)cc3)O2)c1 (centres undefined)	n
CC(C)C[C@@H]1N[C@H](C(=O)NCCCn2ccnc2)Cc2c[nH]c3cccc1c23	8.9µM
O=C(NC(C(=O)NCc1ccco1)C1CCN(C(=O)C2CC2)CC1)c1ccccc1 (centres undefined)	n
CCNc1ncc(C(=O)NC2CC(c3nnc(CO)n3CC)C2)cn1 (centres undefined)	n
O=C1NCc2ccccc2CC12CCN(Cc1ccsc1)C2 (centres undefined)	n
COc1cc(NC(=O)CN2C(=O)NC3(CCOCC3)C2=O)cc(OC)c1	n
COC[C@@H]1[C@@H](NC(=O)c2ccc3c(c2)ncn3C)[C@@H]2CCO[C@H]12	n
O=C(c1ccccc1)N1CCC2(C1)C(=NC1CCCCC1)NC(=O)N2c1cc(F)cc(F)c1 (centres undefined)	n
SMILES	Pf Dd2 inh
Cc1ccc(CN2C(=O)[C@@H]3C[C@@H](O)CN3C3(CN(Cc4ccc(C#N)cc4)C3)C2=O)o1	n
Cn1nc(C(=O)N2C[C@@H](CO)[C@H](c3ccccn3)C2)c2ccccc21	n
Cc1ccccc1Cn1c(SCc2ccc(C(=O)NC(C)c3ccccc3)cc2)nc2ccncc21 (centres undefined)	6.31µM
COC(=O)[C@@H]1Cc2c([nH]c3ccccc23)[C@H]2C[C@H](NCCN3CCOCC3)C[C@@H](c3ccc(F)cc3)N21	11µM
C=CCSC(C)C(=O)N1CCCn2nc(C(=O)OC)cc2C1 (centres undefined)	n
CCOC(=O)c1ccc(N2C(=O)c3n[nH]c(C)c3C2c2ccc(C(C)C)cc2)cc1 (centres undefined)	n
CC(C)C1=NOC2(CCN(Cc3c[nH]c4ccccc34)CC2)C1	n
Cc1ccc(C(=O)c2cn(Cc3ccccc3)c3ccccc3c2=O)cc1	n
O=C(NC1CCS(=O)(=O)C1)c1cc2c(s1)CN(C1CCCC1)C2 (centres undefined)	n
COC(=O)c1cn([C@H]2CO[C@H]3[C@@H]2OC[C@@H]3NC(=O)c2ccc(N(C)C)cc2)nn1	n
COc1ccc(CNC(=O)CSc2n[nH]c(-c3ccc(OC)cc3)n2)cc1	n
O=C(COc1ccccc1)Nc1ccc(-c2nnc3n2CCCC3)cc1	10µM
COc1ccc(-c2cc(N3CCC(NC(=O)c4ccccc4Br)C3)n[nH]2)cc1 (centres undefined)	n
CCCNC(=O)N(C1CCOCC1)C1CCN(C(=O)c2cccc(C(F)(F)F)c2)CC1	n
Cc1ccccc1Cn1c(SCc2ccc(C(=O)NCc3cccs3)cc2)nc2ccncc21	10µM
Cc1cc2c(c(=O)n(-c3ccc(F)cc3)c(=O)n2CC(=O)Nc2ccccc2Cl)n1C	n

Compound activity deposited in PubChem by National Center for Advancing Translational Sciences (NCATS).
